This passage reports outcome results from PubChem BioAssay AID1053115 (Broad Institute, 2014).

SMILES strings stand for the structures. Results with a measured potency or affinity are listed apart. The source made the active and inactive calls.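 The calls were made as follows: active = cytotoxic compounds whose fitted half-maximal concentration is at most twice the top valid tested dose; inconclusive = flat curve showing 30 to 70% signal loss, or poor fit; inactive = the rest.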

The assay is described as follows: A549 cell cytotoxicity, dose response, cytotoxicity control, 24 h, CellTiter-Glo luminescence, cherry-picks (AID 1053115). Particulars: A549 viability, CellTiter-Glo ATP luminescence; series mostly up to 30 µM. On the technique in general: Cellular ATP, detected with luciferase, serves as a proxy for viable cell number.
Take `C[C@@H]1CN([C@@H](C)CO)S(=O)(=O)c2ccc(C#C[C@@H](C)O)cc2O[C@H]1CN(C)Cc1ccccc1`: the compound was called inactive.

As for `C[C@H](O)C#Cc1ccc2c(c1)O[C@@H](CN(C)Cc1ccccc1)[C@@H](C)CN([C@H](C)CO)S2(=O)=O`, the result was inactive.

Regarding `CN1c2ccc(C#Cc3cccnc3)cc2[C@H]2[C@H](CCN2C(=O)C2CCCCC2)[C@@H]1CO`, the call was inactive.

`COc1ccccc1CN1CC[C@@H]2[C@H]1c1cc(-c3ccc(C(=O)N(C)C)cc3)ccc1N[C@@H]2CO`: the outcome was inactive.

`C[C@@H]1CN([C@@H](C)CO)S(=O)(=O)c2ccc(C#C[C@@H](C)O)cc2O[C@@H]1CN(C)Cc1ccc(-c2ccccc2)cc1`: the result was inactive.

Turning to `C[C@H](O)C#Cc1ccc2c(c1)O[C@H](CN(C)Cc1ccccc1)[C@@H](C)CN([C@@H](C)CO)S2(=O)=O`, the compound was classed as inactive.

Turning to `CN1c2ccc(C#Cc3cccnc3)cc2[C@@H]2[C@@H](CCN2C(=O)C2CCC2)[C@@H]1CO`, the compound was called inactive.

Regarding `C[C@@H]1CN([C@H](C)CO)S(=O)(=O)c2ccc(C#C[C@@H](C)O)cc2O[C@@H]1CN(C)Cc1ccccc1`, the outcome was inactive.

On to `C[C@H](O)C#Cc1ccc2c(c1)O[C@@H](CN(C)Cc1ccccc1)[C@H](C)CN([C@H](C)CO)S2(=O)=O`, for which the compound was classed as inactive.

Regarding `Cc1noc(C)c1S(=O)(=O)Nc1ccc2c(c1)C(=O)N([C@@H](C)CO)C[C@@H](C)[C@H](CN(C)S(=O)(=O)c1cccs1)O2`, the compound was called inactive.

Regarding `C[C@@H]1CN([C@H](C)CO)S(=O)(=O)c2ccc(C#C[C@@H](C)O)cc2O[C@@H]1CN(C)Cc1ccc(-c2ccccc2)cc1`, the result was inactive.

Regarding `C[C@@H]1CN([C@@H](C)CO)C(=O)Cc2cc(NC(=O)C3CCCCC3)ccc2O[C@H]1CN(C)C(=O)Nc1ccccc1`, the compound was classed as inactive.

Turning to `CN1c2ccc(C#Cc3cccnc3)cc2[C@H]2[C@H](CCN2C(=O)C2CCC2)[C@@H]1CO`, the call was inactive.

Take `CN(C)C(=O)c1ccc(-c2cccc(-c3nc(C(=O)NC4CCCCC4)cc4c3[C@@H](CCO)N([S@](=O)C(C)(C)C)C4)c2)cc1`: the call was inactive.

Regarding `CN1c2ccc(C#Cc3cccnc3)cc2[C@@H]2[C@@H](CCN2C(=O)C2CCCCC2)[C@H]1CO`, the call was inactive.

As for `C[C@@H]1CN([C@@H](C)CO)S(=O)(=O)c2ccc(C#C[C@@H](C)O)cc2O[C@@H]1CN(C)Cc1ccccc1`, the outcome was inactive.

With `C[C@H](O)C#Cc1ccc2c(c1)O[C@H](CN(C)Cc1ccccc1)[C@H](C)CN([C@H](C)CO)S2(=O)=O`, the compound was classed as inactive.

In the case of `C[C@H](CO)N1C[C@H](C)[C@@H](CN(C)Cc2ccccc2)Oc2cc(C#C[C@@H](C)O)ccc2S1(=O)=O`, the call was inactive.

As for `CCCNC(=O)C[C@H]1CC[C@@H]2[C@@H](COc3ccc(NC(=O)CCC)cc3C(=O)N2C)O1`, the outcome was inactive.

In the case of `CN1c2ccc(C#Cc3cccnc3)cc2[C@H]2[C@H](CCN2C(=O)C2CCCCC2)[C@H]1CO`, the outcome was inactive.

As to `CO[C@H]1CN(C)C(=O)c2ccc(NC(=O)c3ccc(F)cc3)cc2OC[C@H](C)N(C(=O)c2ccc(F)cc2)C[C@@H]1C`, the compound was classed as inactive.

For `C[C@@H]1CN([C@H](C)CO)S(=O)(=O)c2ccc(C#C[C@@H](C)O)cc2O[C@H]1CN(C)Cc1ccccc1`, the result was inactive.
